In PubChem BioAssay (NCATS):
Results filed as inconclusive are left out. A call without a number means that no potency is given here. Activity calls are given as the source filed them. The call rests on the fitted dose curve; in most records, active means well fitted inhibition curve with a large enough effect; inconclusive means small, poorly fitted or top-dose-only effect; inactive means no such curve, though single readings can be large or run the other way.

How the values were obtained:
[1] = test system: Zika virus NS2B-NS3 protease (unlinked complex); experiment: Primary screen GU Rhodamine qHTS for Zika virus inhibitors: Unlinked NS2B-NS3 protease assay (AID 1347159); further: nearly all actives have a fitted effect of over 60% in size
Summary of the method: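 In dose–response format, inhibition of unlinked protease (25 nM) was measured with 1.5 microM bis-peptide Rhodamine110 substrate. Aprotinin served as the intraplate control.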

[2] = test system: Zika virus NS2B-NS3 protease (linked construct); experiment: Primary screen NINDS Rhodamine qHTS for Zika virus inhibitors (AID 1347160); further: nearly all actives have a fitted effect of over 55% in size
Summary of the method: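 Each compound, titrated, sat 15 min with 25 nM linked protease before 1.5 microM Rhodamine110 substrate went in. Fluorescence gain over the next 15 min, in pH 8.0 Tris with Tween 20, gave Hill-fitted curves.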

| Compound | Potency [1] | Potency [2] |
| --- | --- | --- |
| C=C(CO)C(=O)O[C@H]1C/C(C)=C/CC/C(CO)=C/[C@H]2OC(=O)C(=C)[C@H]12 | inactive | inactive |
| CO[C@H]1[C@H](O)[C@H](O[C@H]2CC[C@]3(C)C4CC[C@]5(C)[C@H](C6=CC(=O)OC6)CC[C@]5(O)C4CC[C@@H]3C2)O[C@@H](C)[C@@H]1O (some centres undefined) | inactive | inactive |
| Cc1cccc(NC(=O)N[C@@H]2N=C(c3ccccc3)c3ccccc3N(C)C2=O)c1 | inactive | inactive |
| CCOc1ccccc1-n1c(C(C)N2CCN(C(=O)COc3ccc(Cl)cc3)CC2)nc2ccccc2c1=O (centres undefined) | inactive | inactive |
| CCc1[nH]c2ccc(OC)cc2c1CCN(C)C | inactive | inactive |
| C1=C2CCCN[C@H]2[C@@H]2C[C@H]1[C@H]1CCCCN1C2 | inactive | inactive |
| COC1CC(OC2CCC3(C)C(CCC4C3CCC3(C)C(C5=CC(=O)OC5)C(OC(C)=O)CC43O)C2)OC(C)C1OC1OC(CO)C(O)C(O)C1O (centres undefined) | inactive | inactive |
| Cn1ncnc1COc1nn2c(-c3c(F)cccc3F)nnc2cc1C1CCC1 | inactive | inactive |
| CCC(C)(C#N)O[C@@H]1O[C@H](CO)[C@@H](O)[C@H](O)[C@H]1O (some centres undefined) | inactive | inactive |
| COc1ccccc1CN[C@H]1C2CCN(CC2)[C@H]1C(c1ccccc1)c1ccccc1 | inactive | inactive |
| CN[C@H]1[C@H](O)[C@H](O[C@@H]2[C@@H](O)[C@H](O[C@H]3O[C@H]([C@H](C)O)[C@@H](O)[C@H](O)[C@H]3N)[C@@H](N)C[C@H]2N)OC[C@@]1(C)O | inactive | inactive |
| OC1(c2ccc(Cl)cc2)c2ccccc2C2=NCCN21 (centres undefined) | inactive | inactive |
| CN1CCCC1CCOC(c1cc2nccc(C(=O)O)c2[nH]1)c1ccccc1Cl (centres undefined) | inactive | inactive |
| CC(C)C1(OO)C=C2C(=O)CC3C(C)(C(=O)O)CCCC3(C)C2CC1 (centres undefined) | inactive | inactive |
| C[C@@H]1C(=O)O[C@H]2[C@H](O)[C@@]34[C@@H]5OC(=O)[C@@]3(O[C@@H]3OC(=O)[C@@H](O)[C@@]34[C@H](C(C)(C)C)[C@H]5O)[C@@]12O | inactive | inactive |
| C[C@H](NC(=O)Cc1cc(F)cc(F)c1)C(=O)N[C@@H]1N=C(c2ccccc2)c2ccccc2N(C)C1=O | inactive | inactive |
| C/C=C(\C)C(=O)OC1CC2C(CC=C3CC(OC4CC(OC)C(OC5CC(OC)C(OC6OC(C)C(OC7OC(CO)C(O)C(O)C7O)C(OC)C6O)C(C)O5)C(C)O4)CCC32C)C2(O)CCC(C(C)=O)C12C (centres undefined) | inactive | inactive |
| COC(=O)[C@@]12C(=O)C(C)C(=O)[C@]1(C)C(C)=C[C@H]1[C@]3(C=O)CC[C@H](OC(C)=O)C(C)(C)[C@H]3CC[C@@]12C (some centres undefined) | inactive | inactive |
| C[C@H]1O[C@@H](O[C@H]2C[C@@H](O)[C@]3(CO)C4C(CC[C@]3(O)C2)[C@@]2(O)CC[C@H](C3=CC(=O)OC3)[C@@]2(C)C[C@H]4O)[C@@H](O)[C@@H](O)[C@H]1O (some centres undefined) | inactive | inactive |
| CN1CCC[C@@H]1Cc1c[nH]c2ccc(Nc3ncccc3[N+](=O)[O-])cc12 | inactive | inactive |
| CCC(C)(OC(C)=O)C(=O)O[C@H]1[C@H](OC(C)=O)C[C@@H]2[C@@](C)([C@@H]3C[C@H]4C=CO[C@H]4O3)[C@H](C)C[C@H](OC(C)=O)[C@@]2(COC(C)=O)[C@@]12CO2 (some centres undefined) | inactive | inactive |
| CO[C@@H]1[C@H](O)[C@@H](O[C@@H]2C[C@H]3CC[C@@H]4C(CC[C@]5(C)[C@@H](C6=CC(=O)OC6)CC[C@]45O)[C@@]3(C)[C@H](O)C2)O[C@H](C)[C@@H]1O[C@@H]1O[C@H](CO)[C@@H](O)[C@H](O)[C@H]1O (some centres undefined) | inactive | inactive |
| COC1CC(OC2CCC3(C)C(=CCC4C3CCC3(C)C(C(C)OC5OC(COC6OC(CO)C(O)C(O)C6O)C(O)C(O)C5O)CCC43O)C2)OC(C)C1OC1OC(C)C(O)C(OC)C1O (centres undefined) | inactive | inactive |
| COc1cc(CCNCc2ccccc2O)c(OC)cc1C#N | inactive | inactive |
| C=C[C@H]1[C@H](O[C@@H]2O[C@H](CO)[C@@H](O)[C@H](O)[C@H]2O)OC=C2C(=O)OCC[C@H]21 | inactive | inactive |
| CN1C(=O)N(c2ccc(C#N)c(C(F)(F)F)c2)C(=O)[C@]1(CO)c1ccccc1 | inactive | inactive |
| OCCCCC#Cc1cncc(OC[C@@H]2CCN2)c1 | inactive | inactive |
